Results reported in PubChem BioAssay (NCI).
Compounds without any hit were thinned out: in the full panel of roughly 83,000, 20% have a hit.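 Activity criterion: percent growth below 10, measured after cells in 96-well plates were exposed to a single compound concentration for 48 hours.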 Unmarked numbers belong to inactive results. Calls of active or inactive are those of the source.

Each compound was assayed on BT-549 breast (assay: NCI-60 one-dose screen, 48 h (100 = growth as untreated, 0 = no growth, -100 = all killed)). Details: 10 µM unless noted.

SMILES | growth [%]
CC(C)=CCC[C@@H](C)[C@H]1CC[C@@]2(C)C3=C(CC[C@]12C)[C@@]1(C)CC[C@H](O)C(C)(C)[C@@H]1CC3 | 109
CCN(CC)CCN1CNC(=S)NC1 | 102
OC(CCN1CCCCC1)(c1ccccc1)c1ccccc1 | 107
C#CC(O)c1ccccc1 (centres undefined) | 106
CCNc1ncnc2[nH]ncc12 | 84.3
Nc1ccc(F)c(Cl)c1F | 88.8
Clc1ccc(-c2noc(/C=C\c3ccccc3)n2)cc1 | 102
COC1OC(COC(C)=O)C(OC(C)=O)C(OC(C)=O)C1OC(C)=O (centres undefined) | 101
Cc1c(Cl)cccc1N=C=S | 87.9
CCOc1ccc2c(c1)c(C)cc(C)[n+]2CC | 33.8
Cc1cccnc1NC1OC(=O)c2ccccc21 (centres undefined) | 97.6
NS(=O)(=O)c1cc(=O)[nH]c(=O)[nH]1 | 107
COc1ccc2c(ccc[n+]2C)c1 | 113
CN1CCCN(C(c2ccccc2)c2ccc(Cl)cc2)CC1 (centres undefined) | 94.5
Clc1cccc(Cl)c1C1CSc2ccccc2N=C1c1ccccc1 (centres undefined) | 42
O=C(O)CSCC(=O)Nc1cc(C(F)(F)F)ccc1Cl | 114
CC(=O)O[C@H]1CC[C@]2(C)C3=C(C(=O)C[C@H]2C1(C)C)[C@]1(C)CC[C@H]([C@H](C)CCC(=O)O)[C@@]1(C)CC3=O | 93.9
C=COC(=O)C(C)(C)C | 89
COc1cc(-c2ccc(NC(=O)CC(C)=O)c(OC)c2)ccc1NC(=O)CC(C)=O | 83.6

SMILES | growth [%]
CCCCCCCCCCCCCCCCCC(=O)NCCNC(=O)CCCCCCCCCCCCCCCCC | 105
CCOc1ccc(C(=O)O)cc1 | 96.7
CCNCC(C)(C)O | 105
Cc1ccc(S(=O)(=O)NC(=O)NCCSSCCNC(=O)NS(=O)(=O)c2ccc(C)cc2)cc1 | 125
O=C(O)Cc1ccc(Cl)cc1 | 105
ClCC(Cl)[C@@H]1CC2C=CC1C2 (some centres undefined) | 103
CCOC(OCC)C(=O)c1ccccc1 | 101
O=C(CCl)Nc1ccccc1SCc1cc(Cl)cc2c1OCOC2 | 71.9
COc1cccc(C(=O)NNC(=O)c2cccc3ccccc23)c1 | 110
CC(C)N(CCCC#N)C(C)C | 112
O=C(c1cccc(C(=O)c2ccc3c4c(cccc24)C(=O)N(c2ccccc2)C3=O)c1)c1ccc2c3c(cccc13)C(=O)N(c1ccccc1)C2=O | 104
CC(c1ccccc1)N1C(=O)CSC1=S (centres undefined) | 32.9
O=C(OCc1ccccc1)n1nnc2ccccc21 | 100
Nc1ncc([N+](=O)[O-])cn1 | 111
O=C(O)C1CSC(c2ccccc2)N1 (centres undefined) | 104
Cc1ccc(O)c(N)c1 | 95.2
CN(C)c1ccc(O)c2c1CC1CC3C(N(C)C)C(=O)C(C(N)=O)=C(O)C3(O)C(=O)C1=C2O (centres undefined) | 29.2
Nc1c(O)c(S(=O)(=O)O)c(O)c2c1C(=O)c1ccccc1C2=O | 40

Each compound was assayed on MDA-MB-435 melanoma in the same assay as above. Details: 10 µM unless noted.

SMILES | growth
CC(C)=CCC[C@@H](C)[C@H]1CC[C@@]2(C)C3=C(CC[C@]12C)[C@@]1(C)CC[C@H](O)C(C)(C)[C@@H]1CC3 | 101%
CCN(CC)CCN1CNC(=S)NC1 | 109%
OC(CCN1CCCCC1)(c1ccccc1)c1ccccc1 | 98.9%
C#CC(O)c1ccccc1 (centres undefined) | 108%
CCNc1ncnc2[nH]ncc12 | 102%
Nc1ccc(F)c(Cl)c1F | 109%
Clc1ccc(-c2noc(/C=C\c3ccccc3)n2)cc1 | 92.7%
COC1OC(COC(C)=O)C(OC(C)=O)C(OC(C)=O)C1OC(C)=O (centres undefined) | 105%
Cc1c(Cl)cccc1N=C=S | 106%
CCOc1ccc2c(c1)c(C)cc(C)[n+]2CC | 73.9%
Cc1cccnc1NC1OC(=O)c2ccccc21 (centres undefined) | 103%
NS(=O)(=O)c1cc(=O)[nH]c(=O)[nH]1 | 105%
COc1ccc2c(ccc[n+]2C)c1 | 110%
CN1CCCN(C(c2ccccc2)c2ccc(Cl)cc2)CC1 (centres undefined) | 89.6%
Clc1cccc(Cl)c1C1CSc2ccccc2N=C1c1ccccc1 (centres undefined) | 15.4%
O=C(O)CSCC(=O)Nc1cc(C(F)(F)F)ccc1Cl | 111%
CC(=O)O[C@H]1CC[C@]2(C)C3=C(C(=O)C[C@H]2C1(C)C)[C@]1(C)CC[C@H]([C@H](C)CCC(=O)O)[C@@]1(C)CC3=O | 98.7%
C=COC(=O)C(C)(C)C | 101%
COc1cc(-c2ccc(NC(=O)CC(C)=O)c(OC)c2)ccc1NC(=O)CC(C)=O | 105%

SMILES | growth
CCCCCCCCCCCCCCCCCC(=O)NCCNC(=O)CCCCCCCCCCCCCCCCC | 94.2%
CCOc1ccc(C(=O)O)cc1 | 104%
CCNCC(C)(C)O | 106%
Cc1ccc(S(=O)(=O)NC(=O)NCCSSCCNC(=O)NS(=O)(=O)c2ccc(C)cc2)cc1 | 101%
O=C(O)Cc1ccc(Cl)cc1 | 97.3%
ClCC(Cl)[C@@H]1CC2C=CC1C2 (some centres undefined) | 96.9%
CCOC(OCC)C(=O)c1ccccc1 | 109%
O=C(CCl)Nc1ccccc1SCc1cc(Cl)cc2c1OCOC2 | 24.1%
COc1cccc(C(=O)NNC(=O)c2cccc3ccccc23)c1 | 113%
CC(C)N(CCCC#N)C(C)C | 103%
O=C(c1cccc(C(=O)c2ccc3c4c(cccc24)C(=O)N(c2ccccc2)C3=O)c1)c1ccc2c3c(cccc13)C(=O)N(c1ccccc1)C2=O | 107%
CC(c1ccccc1)N1C(=O)CSC1=S (centres undefined) | -8.13% (active)
O=C(OCc1ccccc1)n1nnc2ccccc21 | 101%
Nc1ncc([N+](=O)[O-])cn1 | 113%
O=C(O)C1CSC(c2ccccc2)N1 (centres undefined) | 108%
Cc1ccc(O)c(N)c1 | 112%
CN(C)c1ccc(O)c2c1CC1CC3C(N(C)C)C(=O)C(C(N)=O)=C(O)C3(O)C(=O)C1=C2O (centres undefined) | 44.8%
Nc1c(O)c(S(=O)(=O)O)c(O)c2c1C(=O)c1ccccc1C2=O | 21.3%
